# Measurements taken from the supplement of paper PMC12282887.
# ± gives the standard deviation of the averaged measurements.
# Legend:
# Test in all cases: promoter activity interaction Z-score (Lux/OD deviation from empty-vector control); higher = stronger promoter induction by the compound
# [1] = tested on: E. coli BW25113 acrABp lux reporter
# Outline: (§1)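 E. coli BW25113 luxCDABE reporter strains grew at 37°C in 40 µl LB Lennox in 384-well plates, with OD600 and luminescence read every 30 min for 12 h. After integration over 0–8 h for wild type or 1–9 h for deletion strains, wells under 10% of the median growth value were removed. Each score is the Z-transformed residual of growth-normalised luminescence fitted against a control.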
# [2] = tested on: E. coli BW25113 micFp lux reporter
# Outline: as §1
# [3] = tested on: E. coli BW25113 ompFp lux reporter
# Outline: as §1
# [4] = tested on: E. coli BW25113 robp lux reporter
# Outline: as §1
# [5] = tested on: E. coli BW25113 soxSp lux reporter
# Outline: as §1
# [6] = tested on: E. coli BW25113 tolCp lux reporter
# Outline: as §1
# [7] = 0.011 µg/ml, genetic background: wild type
# [8] = 0.011 µg/ml, genetic background: ΔmarA
# [9] = 0.011 µg/ml, genetic background: Δrob
# [10] = 0.011 µg/ml, genetic background: ΔsoxS
# [11] = 0.023 µg/ml, genetic background: wild type
# [12] = 0.023 µg/ml, genetic background: ΔmarA
# [13] = 0.023 µg/ml, genetic background: Δrob
# [14] = 0.023 µg/ml, genetic background: ΔsoxS
# [15] = 0.046 µg/ml, genetic background: wild type
# [16] = 0.046 µg/ml, genetic background: ΔmarA
# [17] = 0.046 µg/ml, genetic background: Δrob
# [18] = 0.046 µg/ml, genetic background: ΔsoxS
# [19] = 0.091 µg/ml, genetic background: wild type
# [20] = 0.091 µg/ml, genetic background: ΔmarA
# [21] = 0.091 µg/ml, genetic background: Δrob
# [22] = 0.091 µg/ml, genetic background: ΔsoxS
structure (smiles),measurement,setting,value
C[C@@H]1O[C@@H]1P(=O)(O)O [Fosfomycin],promoter activity interaction Z-score,[1]; [7],-0.0514 ± 0.17
same,promoter activity interaction Z-score,[1]; [8],0.0429 ± 0.25
same,promoter activity interaction Z-score,[1]; [9],0.201 ± 0.24
same,promoter activity interaction Z-score,[1]; [10],-0.0843 ± 0.31
same,promoter activity interaction Z-score,[1]; [11],0.134 ± 0.25
same,promoter activity interaction Z-score,[1]; [12],0.445 ± 0.43
same,promoter activity interaction Z-score,[1]; [13],0.174 ± 0.14
same,promoter activity interaction Z-score,[1]; [14],-0.242 ± 0.29
same,promoter activity interaction Z-score,[1]; [15],-0.142 ± 0.12
same,promoter activity interaction Z-score,[1]; [16],-0.284 ± 0.14
same,promoter activity interaction Z-score,[1]; [17],0.229 ± 0.37
same,promoter activity interaction Z-score,[1]; [18],0.118 ± 0.17
same,promoter activity interaction Z-score,[1]; [19],1.76 ± 0.8
same,promoter activity interaction Z-score,[1]; [20],2.58 ± 0.66
same,promoter activity interaction Z-score,[1]; [21],1.15 ± 0.18
same,promoter activity interaction Z-score,[1]; [22],0.198 ± 1.3
same,promoter activity interaction Z-score,[2]; [7],-0.227 ± 0.25
same,promoter activity interaction Z-score,[2]; [8],0.053 ± 0.061
same,promoter activity interaction Z-score,[2]; [9],-0.0521 ± 0.036
same,promoter activity interaction Z-score,[2]; [10],-0.3 ± 0.065
same,promoter activity interaction Z-score,[2]; [11],-0.0683 ± 0.18
same,promoter activity interaction Z-score,[2]; [12],0.0385 ± 0.078
same,promoter activity interaction Z-score,[2]; [13],-0.0229 ± 0.046
same,promoter activity interaction Z-score,[2]; [14],-0.31 ± 0.0043
same,promoter activity interaction Z-score,[2]; [15],-0.471 ± 0.25
same,promoter activity interaction Z-score,[2]; [16],-0.104 ± 0.084
same,promoter activity interaction Z-score,[2]; [17],-0.121 ± 0.023
same,promoter activity interaction Z-score,[2]; [18],0.017 ± 0.027
same,promoter activity interaction Z-score,[2]; [19],0.578 ± 0.33
same,promoter activity interaction Z-score,[2]; [20],-0.163 ± 0.034
same,promoter activity interaction Z-score,[2]; [21],-0.0601 ± 0.12
same,promoter activity interaction Z-score,[2]; [22],-0.264 ± 0.2
same,promoter activity interaction Z-score,[3]; [7],0.269 ± 0.034
same,promoter activity interaction Z-score,[3]; [8],0.352 ± 0.034
same,promoter activity interaction Z-score,[3]; [9],-0.181 ± 0.21
same,promoter activity interaction Z-score,[3]; [10],0.154 ± 0.62
same,promoter activity interaction Z-score,[3]; [11],0.162 ± 0.32
same,promoter activity interaction Z-score,[3]; [12],0.534 ± 0.28
same,promoter activity interaction Z-score,[3]; [13],0.297 ± 0.084
same,promoter activity interaction Z-score,[3]; [14],-0.146 ± 0.43
same,promoter activity interaction Z-score,[3]; [15],-0.707 ± 0.057
same,promoter activity interaction Z-score,[3]; [16],0.0141 ± 0.47
same,promoter activity interaction Z-score,[3]; [17],0.161 ± 0.65
same,promoter activity interaction Z-score,[3]; [18],0.414 ± 0.21
same,promoter activity interaction Z-score,[3]; [19],3.07 ± 0.41
same,promoter activity interaction Z-score,[3]; [20],3.8 ± 2.2
same,promoter activity interaction Z-score,[3]; [21],2.55 ± 1.5
same,promoter activity interaction Z-score,[3]; [22],2.08 ± 5
same,promoter activity interaction Z-score,[4]; [7],0.505 ± 0.043
same,promoter activity interaction Z-score,[4]; [8],0.245 ± 0.25
same,promoter activity interaction Z-score,[4]; [9],0.133 ± 0.36
same,promoter activity interaction Z-score,[4]; [10],0.554 ± 0.71
same,promoter activity interaction Z-score,[4]; [11],0.0622 ± 0.91
same,promoter activity interaction Z-score,[4]; [12],0.483 ± 0.81
same,promoter activity interaction Z-score,[4]; [13],0.389 ± 0.11
same,promoter activity interaction Z-score,[4]; [14],1.15 ± 1.3
same,promoter activity interaction Z-score,[4]; [15],-0.338 ± 0.75
same,promoter activity interaction Z-score,[4]; [16],-0.357 ± 0.2
same,promoter activity interaction Z-score,[4]; [17],0.416 ± 0.18
same,promoter activity interaction Z-score,[4]; [18],1.3 ± 1
same,promoter activity interaction Z-score,[4]; [19],-0.301 ± 0.048
same,promoter activity interaction Z-score,[4]; [20],0.127 ± 0.3
same,promoter activity interaction Z-score,[4]; [21],-0.752 ± 0.35
same,promoter activity interaction Z-score,[4]; [22],-0.158 ± 0.9
same,promoter activity interaction Z-score,[5]; [7],0.228 ± 0.36
same,promoter activity interaction Z-score,[5]; [8],0.2 ± 0.11
same,promoter activity interaction Z-score,[5]; [9],-0.0473 ± 0.12
same,promoter activity interaction Z-score,[5]; [10],0.164 ± 0.072
same,promoter activity interaction Z-score,[5]; [11],-0.175 ± 0.12
same,promoter activity interaction Z-score,[5]; [12],0.188 ± 0.14
same,promoter activity interaction Z-score,[5]; [13],-0.154 ± 0.05
same,promoter activity interaction Z-score,[5]; [14],0.0176 ± 0.14
same,promoter activity interaction Z-score,[5]; [15],-0.307 ± 0.09
same,promoter activity interaction Z-score,[5]; [16],0.119 ± 0.16
same,promoter activity interaction Z-score,[5]; [17],0.0235 ± 0.023
same,promoter activity interaction Z-score,[5]; [18],0.138 ± 0.19
same,promoter activity interaction Z-score,[5]; [19],-0.0128 ± 0.14
same,promoter activity interaction Z-score,[5]; [20],0.0924 ± 0.018
same,promoter activity interaction Z-score,[5]; [21],-0.135 ± 0.043
same,promoter activity interaction Z-score,[5]; [22],0.657 ± 0.49
same,promoter activity interaction Z-score,[6]; [7],-0.233 ± 0.12
same,promoter activity interaction Z-score,[6]; [8],-0.202 ± 0.12
same,promoter activity interaction Z-score,[6]; [9],-0.412 ± 0.27
same,promoter activity interaction Z-score,[6]; [10],-0.149 ± 0.38
same,promoter activity interaction Z-score,[6]; [11],-0.358 ± 0.5
same,promoter activity interaction Z-score,[6]; [12],0.891 ± 0.16
same,promoter activity interaction Z-score,[6]; [13],-0.173 ± 0.68
same,promoter activity interaction Z-score,[6]; [14],0.35 ± 0.7
same,promoter activity interaction Z-score,[6]; [15],-1.79 ± 0.32
same,promoter activity interaction Z-score,[6]; [16],-0.292 ± 0.4
same,promoter activity interaction Z-score,[6]; [17],-0.445 ± 0.36
same,promoter activity interaction Z-score,[6]; [18],0.22 ± 0.3
same,promoter activity interaction Z-score,[6]; [19],-0.204 ± 0.16
same,promoter activity interaction Z-score,[6]; [20],-0.347 ± 0.15
same,promoter activity interaction Z-score,[6]; [21],-0.366 ± 0.71
same,promoter activity interaction Z-score,[6]; [22],-0.266 ± 0.13
